In all, about 310,000 compounds went through this assay and about 14,000 (4.5%) showed an effect of 50% or more. The effect is printed as a negative number. The full list was thinned out, with strong results kept by preference.
molecular target: human ether-à-go-go-related gene (hERG) potassium channel (human, UniProt Q12809); experiment: primary screen, population patch clamp on CHO cells stably expressing hERG; higher = less effect of the substance
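Further: peak tail current of the secondary pulse compared with the same well before compound.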

Sequence of human ether-à-go-go-related gene (hERG) potassium channel (Q12809 whole entry, looked up): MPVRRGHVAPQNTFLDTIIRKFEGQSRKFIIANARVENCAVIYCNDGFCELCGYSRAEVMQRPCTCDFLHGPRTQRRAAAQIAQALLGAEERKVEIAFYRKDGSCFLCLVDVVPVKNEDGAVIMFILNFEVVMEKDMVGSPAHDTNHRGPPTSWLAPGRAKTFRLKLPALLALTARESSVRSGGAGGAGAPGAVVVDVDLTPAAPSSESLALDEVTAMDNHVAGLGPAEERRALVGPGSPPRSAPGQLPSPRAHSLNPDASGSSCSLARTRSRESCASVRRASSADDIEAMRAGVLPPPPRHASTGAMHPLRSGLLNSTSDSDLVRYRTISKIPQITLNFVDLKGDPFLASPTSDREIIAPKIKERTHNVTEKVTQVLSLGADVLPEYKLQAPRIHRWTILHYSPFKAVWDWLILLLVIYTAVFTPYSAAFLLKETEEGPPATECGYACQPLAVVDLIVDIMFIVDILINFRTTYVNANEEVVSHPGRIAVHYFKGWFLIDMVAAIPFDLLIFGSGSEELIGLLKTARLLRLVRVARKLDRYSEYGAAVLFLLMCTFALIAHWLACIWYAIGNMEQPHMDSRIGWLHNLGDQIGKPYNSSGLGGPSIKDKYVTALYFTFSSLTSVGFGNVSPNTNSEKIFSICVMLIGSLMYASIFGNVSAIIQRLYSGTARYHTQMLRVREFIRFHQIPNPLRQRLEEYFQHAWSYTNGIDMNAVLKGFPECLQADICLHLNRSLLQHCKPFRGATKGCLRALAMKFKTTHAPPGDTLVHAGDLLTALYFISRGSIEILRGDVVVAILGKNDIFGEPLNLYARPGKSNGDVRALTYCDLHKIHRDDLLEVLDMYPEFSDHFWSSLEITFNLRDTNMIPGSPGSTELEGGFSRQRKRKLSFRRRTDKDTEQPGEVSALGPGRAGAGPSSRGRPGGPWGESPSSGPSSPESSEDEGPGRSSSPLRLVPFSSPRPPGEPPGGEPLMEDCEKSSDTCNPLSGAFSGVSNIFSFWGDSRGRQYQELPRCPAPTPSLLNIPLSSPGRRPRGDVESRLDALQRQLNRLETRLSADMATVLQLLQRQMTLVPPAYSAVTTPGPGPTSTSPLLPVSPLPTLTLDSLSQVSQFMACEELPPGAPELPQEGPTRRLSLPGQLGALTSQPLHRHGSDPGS

Row | Structure (SMILES) | hERG current change (%, negative = inhibition) at 10uM [%]
1 | OCCC#Cc1ccc(CN2CCN(Cc3ccccc3)C(CCO)C2)cc1 (centres unmarked) | -15
2 | COc1ccc(-c2noc(CCC(=O)NCCCN3CCN(c4ccc(F)cc4)CC3)n2)cc1 | -67.4
3 | COc1cc(C(=O)Nc2cccnc2)cc(OC)c1OC | 16.3
4 | Cc1cccc[n+]1CCCCCCCCCC[n+]1ccccc1C.[Br-] | 37.8
5 | COc1ccc(Nc2ncnc3ccccc23)c(OC)c1.Cl | -10.2
6 | CS(=O)(=O)N1CCN(C(=O)Cc2ccc(Br)cc2)CC1 | -1.44
7 | CC(C)N1CCC(N2CCN(C3CCCCC3)CC2CCO)CC1 (centres unmarked) | 18.9
8 | Cc1cc(OC(C)C(=O)NCc2ccncc2)c2c(C)cc(=O)oc2c1 (centres unmarked) | -49.2
9 | COc1cccc(NC(=O)CCNS(=O)(=O)c2cccc3nsnc23)c1 | 1.56
10 | Cl.Fc1cccc(Nc2c3c(nc4ccccc24)CCC3)c1 | -68.2
11 | CN1CCN(CCCNC(=O)c2ccc3c(c2)N(Cc2ccccc2)CCS3)CC1 | -23.6
12 | COc1ccc(CCNC(=O)Cc2cccc(C(F)(F)F)c2)cc1OC | 5.75
13 | Cl.O=C(NC1CCN(Cc2ccccc2)CC1)c1cc(-c2ccccn2)nc2ccccc12 | -69.4
14 | CCCNC(=S)NC1CC2CCCC(C1)N2Cc1ccc(F)cc1 (centres unmarked) | -60.6
15 | CC(C)CNC(=O)C1CCCN(S(=O)(=O)c2ccc(-n3cnnn3)cc2)C1 (centres unmarked) | -0.697
16 | CCC(C)(C)NC(=O)C(c1cccc(OC)c1OC)N(CCC(C)C)C(=O)CCC(=O)Nc1cc(C)on1 (centres unmarked) | 11.6
17 | CCOC(=O)N1CCC(N2CCCC(CO)(Cc3cccc(Cl)c3)C2)CC1 (centres unmarked) | -49
18 | COc1ccc(NC(=O)C(Sc2nnc3ccccn23)c2ccccc2)cc1Cl (centres unmarked) | -1.62
19 | CC1CCC2CCCCC2N1C(=O)c1cc([N+](=O)[O-])cc([N+](=O)[O-])c1 (centres unmarked) | 2.18
20 | Cc1cc(N2CCN(C)CC2)nc2ccccc12 | -0.28
21 | Cc1cccc(N2CCN(c3nnnn3-c3ccccc3)CC2C)c1 (centres unmarked) | -10.8
22 | CCOC(=O)N1CCC(NC(=O)c2cc(C(=O)Nc3ccc(OCC)cc3)ccc2CO)CC1 | 9.27

Row | Structure (SMILES) | hERG current change (%, negative = inhibition) at 10uM [%]
23 | CN(C)CCN(C(=O)COc1ccc(Cl)cc1)c1nc2cc3c(cc2s1)OCO3 | -5.52
24 | CC(Cc1ccccc1)NC(=O)/C=C/c1ccc([N+](=O)[O-])cc1 (centres unmarked) | -51.7
25 | COc1cccc(C(=O)N2CCN=C2SCc2cccnc2)c1OC | 4.44
26 | C=CCn1c(SCC#N)nc2sc(CC)cc2c1=O | -16.5
27 | Cc1cccc(C(=O)Oc2ccc(/C=N/NC(=O)c3ccncc3)cc2)c1 | 3.1
28 | Cc1cc(C)nc(N(C#N)Cc2ccccc2C)n1 | -51.4
29 | COc1ccc(OC)c(N(CC(=O)NCCSCc2ccco2)S(=O)(=O)c2ccc(OC)c(OC)c2)c1 | -22.6
30 | CN(CCCC(=O)Nc1ccccc1)S(=O)(=O)c1ccc(Cl)cc1 | -47.9
31 | CN(C)c1nc(N)ncc1-c1ccc(Oc2ccccc2)cc1 | 18
32 | COc1ccccc1N1CCN(Cc2ccc(OC)c(OC)c2OC)CC1 | -35.8
33 | CC1CCCCN1S(=O)(=O)c1ccc(-n2cnnn2)cc1 (centres unmarked) | -50.1
34 | Nc1c(C(=O)NCc2ccc3c(c2)OCO3)c2nc3ccccc3nc2n1CCCN1CCOCC1 | 1.46
35 | O=C(O)c1ccccc1SCC(=O)N1CCCCC1 | 15.2
36 | Cc1ccc(C(=O)c2ccc(N3CCN(C)CC3)c([N+](=O)[O-])c2)cc1 | -68.8
37 | CCOc1ccc(N(C)S(=O)(=O)c2ccc(C)c(C(=O)NCc3ccccc3OC)c2)cc1 | -6.23
38 | CCn1ccnc1CN1CCCC(C(=O)c2cccc(C(F)(F)F)c2)C1 (centres unmarked) | -31.1
39 | Cc1noc(C)c1COC(=O)CCN1c2ccccc2Sc2ccccc21 | 7.54
40 | NC(=O)[C@@H]1CCCN1Cc1nc(Cc2cccc(C(F)(F)F)c2)no1 | 8.45
41 | O=c1cc([O-])n(Cc2ccc(F)cc2)c(=O)[nH]1.[NH4+] | 21.7
42 | Cc1ccc(-c2nc3cnccn3c2Nc2ccc3c(c2)OCO3)cc1 | -25.7
43 | COc1ccccc1N1CCN(CC(O)COc2ccc(C)cc2C)CC1.Cl (centres unmarked) | -73.1
44 | COc1ccc2c(c1)c(C(=O)N/N=C/c1ccc(OC)c(OC)c1)c(C)n2C | -39.2
